NOD2-RIPK2 inh: blocks binding of human NOD2 to RIPK2 | CHO BLA complementation NOD2-RIPK2, CCF4 ratio | inhibition, % at 4.98 µM | AID 624267 | O43353 | 360,000 tested, 0.38% active; in the data active means inhibition above about 21%;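 further: 0% = vehicle only and 100% = reference blocker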
TLR9-MyD88 block: blocks human TLR9 binding to MyD88. CHO BLA complementation TLR9-MyD88, CCF4 FRET ratio. inhibition, % at 4.98 µM. 340,000 tested, 0.21% active. AID 504734;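 active means inhibition above the mean over all tested compounds plus 3 SD, cut at about 21% in these data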;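 further: 0% = DMSO only wells and 100% = clavulanate BLA inhibitor control wells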
HSF1 activator: increases HSF-1 driven luciferase reporter signal; NIH3T3-HGL HSF-1 luciferase reporter, MG132, 8 h; 100% = twice DMSO control signal; 300,000 tested, 1.7% active; activation, % at 9 µM;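 active means mean replicate activation of at least 50% with a set share of replicates each reaching 50%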;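 further: 0% = median of the neutral control wells and 100% = twice that signal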
HSF1 inhib: HSF1 inhibition; activity change, negative = inhibition, % at 7.5 µM (by protocol); NIH3T3-HGL HSE-luciferase, MG132-induced, luminescence 8 h; stronger effect = lower value; 300,000 tested, 0.77% active; AID 2098;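 active means more than half of replicate wells show activity change below -50%, luminescence cut by over half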;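 further: luciferase reports HSF-1 transcriptional activity via heat shock element; 0% = median of DMSO wells and -100% = zero luminescence signal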
TLR4-MyD88 BLA: TLR4-MyD88 interaction inhibition in cells | HeLa CL3-4 TLR4/MyD88 BLA complementation, FRET ratio | inhibition, % at 8.4 µM | 200,000 tested, 0.18% active; in the data active means inhibition above about 25%;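 further: 0% = vehicle and 100% = reference inhibitor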
Target sequence (O00206 whole entry, looked up): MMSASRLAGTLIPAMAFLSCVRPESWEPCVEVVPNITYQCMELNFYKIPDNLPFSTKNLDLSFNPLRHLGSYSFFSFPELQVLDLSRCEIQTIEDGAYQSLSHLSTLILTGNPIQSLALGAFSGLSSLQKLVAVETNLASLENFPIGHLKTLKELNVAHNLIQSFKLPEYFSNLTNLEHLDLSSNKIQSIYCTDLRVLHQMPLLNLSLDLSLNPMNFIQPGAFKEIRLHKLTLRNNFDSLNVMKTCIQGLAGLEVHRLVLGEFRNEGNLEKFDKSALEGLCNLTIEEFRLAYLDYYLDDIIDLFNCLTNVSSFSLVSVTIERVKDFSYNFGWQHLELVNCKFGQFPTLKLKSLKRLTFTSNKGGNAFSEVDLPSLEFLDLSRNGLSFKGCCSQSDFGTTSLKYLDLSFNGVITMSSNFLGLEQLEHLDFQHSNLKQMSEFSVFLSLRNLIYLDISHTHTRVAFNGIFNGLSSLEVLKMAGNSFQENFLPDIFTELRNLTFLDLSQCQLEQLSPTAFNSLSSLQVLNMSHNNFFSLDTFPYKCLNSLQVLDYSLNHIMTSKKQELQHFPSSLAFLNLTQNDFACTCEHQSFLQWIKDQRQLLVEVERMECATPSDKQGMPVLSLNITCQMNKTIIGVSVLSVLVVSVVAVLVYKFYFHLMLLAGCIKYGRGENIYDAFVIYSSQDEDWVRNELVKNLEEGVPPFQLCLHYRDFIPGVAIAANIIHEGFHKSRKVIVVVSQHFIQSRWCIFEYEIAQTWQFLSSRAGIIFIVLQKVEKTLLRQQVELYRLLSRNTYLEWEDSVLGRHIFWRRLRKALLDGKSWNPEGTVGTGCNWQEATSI
Target sequence (Q99836 whole entry, looked up): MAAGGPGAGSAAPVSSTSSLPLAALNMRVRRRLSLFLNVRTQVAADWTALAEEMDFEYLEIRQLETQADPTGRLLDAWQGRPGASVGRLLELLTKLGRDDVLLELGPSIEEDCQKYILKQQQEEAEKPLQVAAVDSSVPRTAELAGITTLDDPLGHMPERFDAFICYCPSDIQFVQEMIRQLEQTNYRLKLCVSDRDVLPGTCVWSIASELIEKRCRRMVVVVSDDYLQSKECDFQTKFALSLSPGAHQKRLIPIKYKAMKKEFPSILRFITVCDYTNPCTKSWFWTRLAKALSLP
Numbers without * were called inactive. Hits are enriched below; roughly 2.4% of the tested compounds scored in any of these assays.

Results for Cc1oc(-c2cccc(Cl)c2)nc1CN1CCCC(C(=O)NC(C)c2ccc3c(c2)OCCO3)C1 (stereo not drawn) ?
NOD2-RIPK2 inh: -1; TLR9-MyD88 block: 1; HSF1 activator: 54*; HSF1 inhib: 27; TLR4-MyD88 BLA: 2

What do the screens show for `CC(C)C[C@H]1CN(CCCC[C@@H]2CNC(=O)C(=O)N2CCc2ccccc2)C(=O)C(=O)N1CCc1ccc(O)cc1`?
NOD2-RIPK2 inh: -11

What do the screens show for `O=[N+]([O-])c1ccc(S(=O)(=O)c2cccc(C(F)(F)F)c2)nc1`?
NOD2-RIPK2 inh: 79*; TLR9-MyD88 block: 17; HSF1 activator: -95; HSF1 inhib: -95*

How did Nc1c(C(=O)Nc2ccc3c(c2)OCCO3)nnn1Cc1ccc(Br)cc1 do in these assays?
NOD2-RIPK2 inh: 14; TLR9-MyD88 block: -2; HSF1 activator: 56*; HSF1 inhib: 30

How did Nc1c(C(=O)NC2CCCC2)sc2nc(-c3cccs3)ccc12 do in these assays?
NOD2-RIPK2 inh: 1; TLR9-MyD88 block: 17; HSF1 activator: 56*; HSF1 inhib: 48; TLR4-MyD88 BLA: -13

What do the screens show for `CCOc1cc(/C=C2/SC(=S)NC2=O)ccc1OC(=O)c1ccco1`?
NOD2-RIPK2 inh: 2; TLR9-MyD88 block: -1; HSF1 activator: -9; HSF1 inhib: 2; TLR4-MyD88 BLA: 2

Results for CCN1CC(CN(C)Cc2nc(-c3ccc(OC)c4ccccc34)oc2C)CC1=O (stereo not drawn) ?
NOD2-RIPK2 inh: 2; TLR9-MyD88 block: -7; HSF1 activator: 2; HSF1 inhib: -5; TLR4-MyD88 BLA: -13

What do the screens show for `CCOc1ccc(NC(=O)Cn2nnc(C(=O)NCc3ccco3)c2N)cc1`?
NOD2-RIPK2 inh: 1; TLR9-MyD88 block: 11; HSF1 activator: 56*; HSF1 inhib: 27; TLR4-MyD88 BLA: 8

What do the screens show for `Cc1cc2c(cc1C)NC(CC(=O)NCc1ccccc1)C(=O)N2` (stereo not drawn)?
NOD2-RIPK2 inh: -7; TLR9-MyD88 block: -8; HSF1 activator: 75*; HSF1 inhib: 39; TLR4-MyD88 BLA: -7

Results for CCOc1ccccc1/C=C/C(=O)c1ccc(Cl)cc1 ?
NOD2-RIPK2 inh: 1; TLR9-MyD88 block: -2; HSF1 activator: 69*; HSF1 inhib: 30; TLR4-MyD88 BLA: 4

What do the screens show for `COc1ccc(-n2c(C)cc(-c3csc(NC(=O)c4ccc(S(=O)(=O)N(C)C)cc4)n3)c2C)cc1`?
NOD2-RIPK2 inh: -11; TLR9-MyD88 block: -6; HSF1 activator: -66; HSF1 inhib: -54*; TLR4-MyD88 BLA: -17

Results for O=C(c1ccco1)N1CCN(C(=O)N2CCOCC2)CC1 ?
NOD2-RIPK2 inh: -2; TLR9-MyD88 block: 4; HSF1 activator: 71*; HSF1 inhib: 30; TLR4-MyD88 BLA: 14

Results for COc1cc(/C=C2\CC(C(C)(C)C)C/C(=C\c3cc(OC)c(OC)c(OC)c3)C2=O)cc(OC)c1OC (stereo not drawn) ?
NOD2-RIPK2 inh: 0; TLR9-MyD88 block: 3; HSF1 activator: 53*; HSF1 inhib: 41

How did COc1ccccc1NC1=C(Cl)C(=O)N(C2CCCCC2)C1=O do in these assays?
NOD2-RIPK2 inh: 0; TLR9-MyD88 block: 2; HSF1 activator: -87; HSF1 inhib: -85*; TLR4-MyD88 BLA: 12

Results for Cc1cc(OCCn2cnc3ccccc3c2=O)ccc1[N+](=O)[O-] ?
NOD2-RIPK2 inh: 2; TLR9-MyD88 block: -10; HSF1 activator: 10; HSF1 inhib: 3; TLR4-MyD88 BLA: -9

How did CC(=O)c1sc(NC(=O)c2ccc(C)c(C)c2)nc1C do in these assays?
NOD2-RIPK2 inh: 1; TLR9-MyD88 block: 6; HSF1 activator: 53*; HSF1 inhib: 29; TLR4-MyD88 BLA: 0

How did CN(C)c1ccc(C(=O)/C=C/c2cccnc2)cc1 do in these assays?
NOD2-RIPK2 inh: 8; TLR9-MyD88 block: -2; HSF1 activator: 52*; HSF1 inhib: 22

How did O=C(N/N=C/c1cc(Br)cs1)c1ccc2c(c1)OCCO2 do in these assays?
NOD2-RIPK2 inh: 1; HSF1 activator: 57*; HSF1 inhib: 22

What do the screens show for `O=C(CC1SC(=Nc2cccc3ccccc23)N(Cc2ccccn2)C1=O)Nc1ccccc1Br` (stereo not drawn)?
NOD2-RIPK2 inh: -4; TLR9-MyD88 block: -19; HSF1 activator: 8; HSF1 inhib: 6; TLR4-MyD88 BLA: -19

How did CCOC(=O)CCCCCC(=O)Nc1ccc2c(c1)C(=O)N([C@@H](C)CO)C[C@H](C)[C@H](CN(C)C(=O)Nc1ccc(F)cc1)OCCCC[C@H](C)O2 do in these assays?
NOD2-RIPK2 inh: 1; TLR9-MyD88 block: -11

How did COc1ccc(/C=C\c2nc(=O)c3ccccc3o2)cc1 do in these assays?
NOD2-RIPK2 inh: -9; TLR9-MyD88 block: 2; HSF1 activator: 76*; HSF1 inhib: 24; TLR4-MyD88 BLA: 8

How did O=S1(=O)N[C@@H](Cc2ccccc2)COc2cc(N3CCSCC3)ccc21 do in these assays?
NOD2-RIPK2 inh: -3

Results for C/C(=N\NC(=O)c1ccc(-n2cnnn2)cc1)c1ccc(Cl)cc1 ?
NOD2-RIPK2 inh: 4; TLR9-MyD88 block: -7

Results for O=C(CCC(=O)c1ccc(Cl)s1)Nc1ncccc1O ?
NOD2-RIPK2 inh: 2; TLR9-MyD88 block: 2

How did O=C(Nc1cccnc1)c1cc(-c2ccccc2)on1 do in these assays?
NOD2-RIPK2 inh: 1; TLR9-MyD88 block: 1; HSF1 activator: 9; HSF1 inhib: 9; TLR4-MyD88 BLA: -14

Results for COc1ccc2nc(Sc3c([N+](=O)[O-])nc(C)n3Cc3ccccc3)[nH]c2c1 ?
HSF1 activator: 107*; HSF1 inhib: 53; TLR4-MyD88 BLA: -3

Results for COc1ccc(NC(=O)C(=O)NCC2CCCN2S(=O)(=O)c2cccs2)cc1 (stereo not drawn) ?
NOD2-RIPK2 inh: -7; TLR9-MyD88 block: -1; HSF1 activator: -16; HSF1 inhib: -12

Results for COc1cccc(NC(=O)CCCCCn2nnc3ccccc3c2=O)c1 ?
NOD2-RIPK2 inh: 3; TLR9-MyD88 block: -15; HSF1 activator: 17; HSF1 inhib: 1

What do the screens show for `Cc1cccc(-n2cnc3cc(C(=O)NCC4CCCO4)ccc32)c1` (stereo not drawn)?
NOD2-RIPK2 inh: 0; TLR9-MyD88 block: 8

How did Cc1ccc2cccc(OC(=O)c3c(F)cccc3Cl)c2n1 do in these assays?
NOD2-RIPK2 inh: -2

Results for COCCn1c(=O)[nH]c(=O)c2c1nc(-c1ccc(-c3ccc(Cl)cc3[N+](=O)[O-])o1)n2Cc1ccccc1 ?
NOD2-RIPK2 inh: 1; TLR9-MyD88 block: -5; HSF1 activator: 21; HSF1 inhib: 4; TLR4-MyD88 BLA: -8

Results for O=C1CC(c2ccc(Cl)c([N+](=O)[O-])c2)c2ccc3ccccc3c2N1 (stereo not drawn) ?
NOD2-RIPK2 inh: -3; TLR9-MyD88 block: 4; HSF1 activator: -72; HSF1 inhib: -65*; TLR4-MyD88 BLA: -6

Results for CCCN(Cc1ccccc1)C(=S)NC(=O)c1ccccc1[N+](=O)[O-] ?
NOD2-RIPK2 inh: -8; TLR9-MyD88 block: -8; HSF1 activator: -67; HSF1 inhib: -60*; TLR4-MyD88 BLA: -7

How did O=C1c2cc([N+](=O)[O-])cc3cc([N+](=O)[O-])cc(c23)C(=O)N1c1ccccn1 do in these assays?
NOD2-RIPK2 inh: -1; TLR9-MyD88 block: -7; HSF1 activator: 124*; HSF1 inhib: 92; TLR4-MyD88 BLA: 9

How did CCOc1cc(N(CC)CC)ccc1/C=C(/C#N)c1nc2ccccc2[nH]1 do in these assays?
NOD2-RIPK2 inh: 8; TLR9-MyD88 block: 9; HSF1 activator: -17; HSF1 inhib: -7; TLR4-MyD88 BLA: 13
